Compound activity from PubChem.
Sampled rows, rich in hits. Any-hit rate of the full collection: about 6.1%.
D1 antagonist – human D1 dopamine receptor antagonism; HEK293 TREx D1 cells, calcium flux, dopamine EC80; active compounds read low; AID 504652; actives 3.2% (n = 360,000); activity change, negative = inhibition, % at 10 µM; P21728; in the data active means activity change below about -30%; further: on the % scale 0 is the no-effect control and ±100 the full control effect
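Using tetracycline-induced force-coupled D1 Hek293 cells and a calcium dye, signals were followed for 180 s after compound, then for 180 s after EC80 dopamine, to detect inhibitors.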
D1 agonist – activates the human D1 dopamine receptor; HEK293 T-REx D1 cells, calcium flux, agonist mode; actives 1% (n = 360,000); activation, % at 2 µM; in the data active means activation above about 30%; further: 0% is about no effect
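Inducible HEK293 T-REx D1 cells, force-coupled to calcium signalling, were plated at 4000 cells/well with tetracycline and held overnight at 30 C. After no-wash calcium dye loading, compound-evoked calcium rise over 180 s flagged agonists.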
D3 ag – activates the human D3 dopamine receptor; AID 652048; P35462; actives 0.58% (n = 410,000); max activation, %; D3R DiscoveRx beta-arrestin cells, luminescence, 90 min; in the data active means max activation above about 30%; further: 0% is about no effect
Target sequence (P35462 whole entry, looked up): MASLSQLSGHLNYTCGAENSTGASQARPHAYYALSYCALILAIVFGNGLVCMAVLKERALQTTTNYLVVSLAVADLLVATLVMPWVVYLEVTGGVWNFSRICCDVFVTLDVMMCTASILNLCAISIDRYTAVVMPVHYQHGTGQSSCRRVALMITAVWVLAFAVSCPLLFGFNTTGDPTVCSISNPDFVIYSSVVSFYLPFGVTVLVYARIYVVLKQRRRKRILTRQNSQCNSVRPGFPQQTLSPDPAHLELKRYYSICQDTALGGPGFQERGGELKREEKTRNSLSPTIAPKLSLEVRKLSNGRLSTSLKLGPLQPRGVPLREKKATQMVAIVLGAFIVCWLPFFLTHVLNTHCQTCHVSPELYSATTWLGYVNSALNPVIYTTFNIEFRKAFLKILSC
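Agonist-mode cell screen: cells plated at 1500/well and incubated overnight at 37 °C, then exposed to library compounds for 90 min at 37 °C. Detection reagent was added for 30–60 min at room temperature, and luminescence was read.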
D1 PAM – potentiators of human D1 dopamine receptor; P21728; HEK293 TREx D1 cells, calcium flux, dopamine EC20 potentiation; potentiation, % at 10 µM; actives 0.036% (n = 360,000); in the data active means potentiation above about 30%; further: 0% is about no effect
D3 antag – blocks the human D3 dopamine receptor | D3R cells, DiscoveRx beta-arrestin luminescence, antagonist mode; active compounds read low | max response, negative = inhibition, % | AID 652054 | actives 2.5% (n = 360,000) | P35462; in the data active means max response below about -50%; further: on the % scale 0 is the no-effect control and ±100 the full control effect
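Cells plated overnight at 1500 cells/well, then exposed to library compounds with dopamine controls for 90 minutes at 37 degrees C. DiscoveRx reagent added for 30–60 minutes at room temperature; luminescence read, quantitative HTS format.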
Starred values were filed as active, the others as inactive; . = not tested or not shown.

SMILES	D1 antagonist	D1 agonist	D3 ag	D1 PAM	D3 antag
COc1ccc(NC(=O)CN2CCc3ccccc3C2)cc1	.	.	-5.3	.	-80.1*
Cc1cc(Oc2ccc(=O)n(C)n2)nc(SCC(N)=O)n1	24.7	3.6	5.2	-7.1	1.5
Cc1cccc2cc(CN(Cc3ccco3)C(=O)Nc3cccc(C#N)c3)c(Cl)nc12	-55.0*	14.1	3.6	-7.6	7.0
CCc1c(-c2ccccc2)nc2ccccc2c1C(=O)NCCc1ccccc1	-6.6	3.1	14.5	-0.9	.
CN1C(=O)c2ccccc2Sc2ccc(NC(=O)c3ccc(C#N)cc3)cc21	-10.3	21.5	-1.3	-4.5	.
COc1ccc(-n2c(-c3ccccc3F)nc3c(cnn3-c3ccc(C)cc3)c2=O)cc1	-31.4*	5.7	-10.1	-1.2	.
O=C1C(=O)N(CCS(=O)(=O)c2ccccc2)c2ccc(Cl)cc21	1.4	-1.0	-22.6	-2.4	-75.0*
CCCCN(CC)C(=O)CSc1c2c(nc3ccc(Cl)cc13)CCCC2	-0.2	2.0	0.2	-2.5	.
CCCCOc1ccc(C(=O)N2CCCC2)cc1	15.1	0.4	11.2	-2.8	-15.6
c1cc(CN2CCN(C3CCCCCC3)CC2)ccn1	-14.4	2.2	-8.1	-4.8	-0.6
CCN1CCN(C(=O)c2cc(S(=O)(=O)Nc3ccc(S(C)(=O)=O)cc3)ccc2Cl)CC1	-47.2*	1.4	3.7	-4.7	10.2
Cc1ccc2[nH]c(=O)c3cc(C(=O)N(C)c4ccc(Br)cc4)sc3c2c1	24.3	3.0	3.7	1.9	.
COc1ccc(C2CC(=O)c3cc(-c4nc(-c5cccc([N+](=O)[O-])c5)cs4)c(=O)n(-c4ccc(C)c(C)c4)c3C2)cc1 (configuration not stated)	9.5	-0.3	-13.1	4.5	.
O=C(CN1C(=O)COc2ccc(S(=O)(=O)NC3CCCC3)cc21)Nc1ccc(Cl)cc1	6.9	10.4	-8.7	-2.2	.
CCc1cccc(NC(=O)CN(C)S(=O)(=O)c2ccc3c(c2)CCCN3C(C)=O)c1	-15.5	8.0	6.8	-2.6	.
O=C(NCC1CCN(Cc2cccc(Cl)c2)CC1)Nc1ccc(Cl)cc1	-73.3*	31.5*	-5.0	-19.0	-60.7*
CCCc1ccc(-c2cc(NC(=O)CSc3n[nH]c(N)n3)n(-c3ccccc3)n2)cc1	0.9	32.9*	-14.9	4.3	21.9
CC(=O)N1CCN(Cc2cc(=O)oc3cc(C)c(C)cc23)CC1	.	.	-4.2	.	-80.0*
COc1ccc(NC(=O)c2cccs2)cc1	-8.9	2.4	-4.2	-6.5	-8.7
O=C(Nc1ccccc1)Nc1ncc(C(F)(F)F)cc1Cl	.	.	-4.3	.	-23.1
Cn1c(=O)cc(SCC(=O)NCCc2ccc(Cl)cc2)c2cc(Cl)ccc21	0.3	1.4	-6.1	-5.3	.
Cc1cc(Cl)ccc1NS(=O)(=O)c1ccc2c(c1)CC(C)N2C(=O)C1CCC1 (configuration not stated)	-1.5	2.7	-0.8	-1.0	.
Cc1sc(NC(=O)C2CCCCC2C(=O)O)c(C(N)=O)c1C (configuration not stated)	-36.9*	0.7	-14.4	-0.7	-6.0
Cc1ccc(NC(=O)CN2C(=O)COc3ccc(S(=O)(=O)N4CCCCCC4)cc32)cc1Cl	-15.9	6.3	-3.1	-0.7	.
COc1ccc(C)cc1NC(=O)C(OC(=O)c1ccc([N+](=O)[O-])o1)c1ccccc1 (configuration not stated)	-48.4*	-0.5	-1.7	-0.1	-24.5
CN(C)c1ccc(CNC(=O)c2ccc3nc(CCc4ccccc4)oc3c2)cc1	-15.2	2.5	47.6*	0.3	.
CCCCN(CC)CCCNC(=S)Nc1ccc2nc(N3CCN(CC)CC3)cc(C)c2c1	-12.7	2.0	12.0	0.8	-54.0*
O=C1CSC(=S)N1c1cccc(F)c1	1.8	2.9	7.8	0.9	3.5
